PubChem BioAssay AID1224904 (Broad Institute, 2016)
Values joined by “and” are separate entries in the source; they are usually repeats but may differ in a detail not shown here. Identical values can stand only once. In all, about 37,000 compounds went through this assay and about 290 (0.78%) were called active. Inconclusive results (about 10%) are left out.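 How the source made its calls: active means mean inhibition of at least 10% in the main channel, exceeding the control channel by a set limit; inconclusive means inhibition of 10% or more but channel gap under a set limit; inactive means mean inhibition below 10%.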 Many of the other results were omitted from the sample, so actives are more common in it than they were.

Experiment: inhibitors of DUX4-driven ZSCAN4 reporter expression, primary screen, 293T cells, Gaussia and Italica luciferase (AID 1224904);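 on activity change, negative = inhibition: 0% = median of neutral control wells and -100% = median of positive control wells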
Conditions: 293T-iDUX4 ZSCAN4-Gaussia luciferase reporter, 24 h, stronger effect = lower value, concentration not given here; for Gaussia minus Italica difference: measured here: selective DUX4 reporter inhibition
[1] = measured here: Italica tet-on control reporter

Row | SMILES | activity change, negative = inhibition | activity change, negative = inhibition [1] | Gaussia minus Italica difference
1 | C[C@@H]1CC=CC[C@H](c2ccc(F)cc2)NC(=O)[C@@H](Cc2ccccc2)N(C)C(=O)c2ccccc2O1 (mixture of isomers) | -2.82% (inactive) | -1.88% | -0.938%
2 | COc1ccc(C#Cc2ccc3c(c2)[C@H]2[C@H](CCN2Cc2nccs2)[C@@H](CO)N3)cc1 | -46.9% (active) | -18.3% | -28.6%
3 | COc1cccc(CNC(=O)[C@@H]2[C@@H](CO)[C@@H]3Cn4c(ccc(-c5ccncc5)c4=O)[C@H]2N3C(C)=O)c1 | -3.74% (inactive) | -3.37% | -0.373%
4 | CCCNC(=O)N1C[C@@H](C)[C@@H](OC)CN(C)C(=O)c2ccc(NC(=O)C3CCC3)cc2OC[C@@H]1C | -2.74% (inactive) | -2.2% | -0.535%
5 | C[C@H]1CN([C@@H](C)CO)C(=O)c2c(c3ccccc3n2C)-c2ccccc2CO[C@H]1CN(C)Cc1ccc2c(c1)OCO2 | 3.62% (inactive) | -0.444% | 4.06%
6 | CO[C@H]1CN(C)C(=O)c2ccc(NC(=O)c3cccc(F)c3)cc2OC[C@@H](C)N(C(C)=O)C[C@@H]1C | 1.79% (inactive) | 2.12% | -0.333%
7 | COc1ccc2c3c([nH]c2c1)[C@@H](CO)N(C(=O)NC(C)C)CC31CN(C(=O)C2CCCC2)C1 | 6.7% (inactive) | 0.3% | 6.4%
8 | N#C[C@@H]1N[C@@H](CO)[C@@H]1c1ccc(C#Cc2ccccc2F)cc1 | 0.819% (inactive) | 0.652% | 0.167%
9 | CCCNC(=O)Nc1ccc2c(c1)C(=O)N(C)C[C@H](OC)[C@H](C)CN[C@@H](C)CO2 | 5.48% (inactive) | 4.45% | 1.03%
10 | COc1ccccc1CN1[C@@H]2CNC[C@H]1C2c1ccc(-c2cccc(C#N)c2)cc1 (some centres undefined) | 2.24% (inactive) and -7% (inactive) | 7.91% and -13.5% | -5.67% and 6.5%
11 | O=C([C@H]1[C@H](CO)[C@H]2Cn3c(cccc3=O)[C@@H]1N2Cc1cocn1)N1CCCCC1 | 0.941% (inactive) | 1.28% | -0.343%
12 | O=C(CN1CCOCC1)N1C[C@@H]2N[C@H](C1)C2c1ccc(-c2ccncc2)cc1 (some centres undefined) | 15.1% (inactive) | 19.9% | -4.83%
13 | CN1C(=O)c2cc(NC(=O)c3ccc(F)c(F)c3)ccc2OC[C@H]2O[C@@H](CC(=O)N3CCCCC3)CC[C@H]21 | -2.75% (inactive) | -1.85% | -0.906%
14 | COCC(=O)N(C[C@H]1N[C@H](CO)[C@H]1c1ccc(C2=CCCCC2)cc1)C(C)C | 2.12% (inactive) | 3.71% | -1.6%
15 | Cc1ccc(S(=O)(=O)N(C)C[C@H]2OCc3ccccc3-c3ccccc3C(=O)N([C@@H](C)CO)C[C@@H]2C)cc1 | 10.1% (inactive) | 2.48% | 7.63%
16 | O=C(Nc1cccc(F)c1)N1CCCCN2[C@H](CO)[C@H](c3ccc(C#CC4CC4)cc3)[C@@H]2C1 | -32.4% (active) | 5.1% | -37.5%
17 | O=C(Cc1ccncc1)N1C[C@@H]2N[C@H](C1)C2c1ccc(-c2ccc(F)cc2)cc1 (some centres undefined) | -3.63% (inactive) | 1.35% | -4.98%
18 | CCS(=O)(=O)N1Cc2cc(C(=O)N(C)C)nc(-c3cccc(-c4ccc(C#N)cc4)c3)c2[C@H]1CCO | 0.897% (inactive) | 2.65% | -1.75%
19 | CN(C)C(=O)c1cccc(-c2ccc3c(c2)[C@H]2[C@H](CCN2C(=O)c2cccnc2)[C@H](CO)N3)c1 | -0.714% (inactive) | 0.0796% | -0.793%
20 | C[C@@H]1CN([C@@H](C)CO)C(=O)c2c(c3ccccc3n2C)-c2ccccc2CO[C@H]1CN(C)C(=O)C1CC1 | 7.74% (inactive) | 14.6% | -6.9%
21 | O=C(C1CCC1)N1CC2(C1)[C@H](c1ccccc1)[C@H](CO)N2Cc1nccs1 | 12.8% (inactive) | 2.26% | 10.6%
22 | O=C(C[C@@H]1CC[C@H]2[C@@H](COC[C@@H](O)CN2Cc2nccs2)O1)NCc1ccc(-c2ccccc2)cc1 | -5.3% (inactive) | -11.9% | 6.63%
23 | O=C1N[C@H](c2ccccc2)COCc2cn(nn2)CC[C@@H]1Cc1ccc(Cl)cc1 | -6.57% (inactive) | -14.5% | 7.94%
24 | C/C=C/c1ccc([C@H]2[C@@H](CO)N(S(C)(=O)=O)[C@@H]2CN(C)C(=O)CC)cc1 | -5.98% (inactive) | -3.34% | -2.63%
25 | CS(=O)(=O)N1C[C@@H](O)COC[C@@H]2O[C@H](CC(=O)NC3Cc4ccccc4C3)CC[C@H]21 | 6.74% (inactive) | -3.08% | 9.82%
26 | CCS(=O)(=O)N1[C@H](CO)[C@@H](c2ccc(C#CC(C)C)cc2)[C@@H]1C#N | -1.24% (inactive) | -0.906% | -0.33%
27 | O=C(NCC(F)(F)F)[C@H]1[C@H](CO)[C@H]2Cn3c(ccc(-c4ccncc4)c3=O)[C@H]2N1Cc1ccncc1 | 5.89% (inactive) | -1.87% | 7.77%

Row | SMILES | activity change, negative = inhibition | activity change, negative = inhibition [1] | Gaussia minus Italica difference
28 | CN1CCN(C(=O)C[C@@H]2CC[C@@H]3[C@H](COC[C@@H](O)CN3Cc3cccc(F)c3)O2)CC1 | 4.3% (inactive) | -1.22% | 5.51%
29 | CCC(=O)N1C[C@@H](C)[C@H](OC)CN(C)C(=O)c2cc(NC(=O)c3cc(C)on3)ccc2OC[C@@H]1C | -1.43% (inactive) | 2.42% | -3.85%
30 | COc1ccc2c3c(n(C)c2c1)[C@@H](CO)N(C(=O)c1ccccn1)CC31CN(C)C1 | 15.3% (inactive) | 6.61% | 8.66%
31 | CS(=O)(=O)N1CCCCN2[C@H](CO)[C@H](c3ccc(-c4cccc(C#N)c4)cc3)[C@H]2C1 | 1.86% (inactive) | -1.58% | 3.44%
32 | CC(C)[C@@H]1COCc2cn(nn2)CC[C@@H](C)C(=O)N1 | -4.81% (inactive) | -0.475% | -4.34%
33 | COc1ccccc1NC(=O)N1[C@@H]2CNC[C@H]1C2c1ccc(-c2ccccc2C)cc1 (some centres undefined) | 17.2% (inactive) | 3.5% | 13.7%
34 | COc1ccccc1C#Cc1ccc([C@H]2[C@H](CO)N3CCCCN(C(=O)C4CCC4)C[C@@H]23)cc1 | -36.1% (active) | -8.62% | -27.4%
35 | COc1cccc(C(=O)Nc2ccc3c(c2)C(=O)N(C)[C@H]2CC[C@@H](CC(=O)N[C@H](C)c4ccccc4)O[C@H]2CO3)c1 | -1.13% (inactive) | 0.375% | -1.51%
36 | C[C@@H](O)C#Cc1ccc([C@@H]2[C@H](CO)N3CCCCN(S(=O)(=O)c4ccccc4)C[C@@H]23)cc1 | 10.1% (inactive) | -3.26% | 13.3%
37 | COc1cccc(-c2ccc([C@@H]3[C@@H](CO)N(C(=O)c4ccccn4)[C@H]3C#N)cc2)c1 | 5.81% (inactive) | -1.92% | 7.74%
38 | O=C(CN1CCOCC1)N1CCCCN2[C@H](CO)[C@H](c3ccc(Br)cc3)[C@H]2C1 | 9.07% (inactive) | -4.46% | 13.5%
39 | C[C@H](CO)N1C[C@H](C)[C@@H](CN(C)Cc2ccncc2)OCCCC[C@H](C)Oc2ccc(NS(=O)(=O)c3ccc(Cl)cc3)cc2C1=O | 1.79% (inactive) | 8.83% | -7.04%
40 | O=C(C1CCC1)N1C[C@@H]2N[C@H](C1)C2c1ccc(-c2cncnc2)cc1 (some centres undefined) | -25.8% (active) | -0.405% | -25.4%
41 | O=C(NC[C@@H]1[C@@H](c2ccccc2)[C@H](CO)N1C(=O)Cc1cccnc1)C1CC1 | 3.18% (inactive) | 4.6% | -1.42%
42 | CC=Cc1ccc2n(c1=O)C[C@@H]1[C@@H](CO)[C@H](C(=O)NCCCN3CCOCC3)[C@H]2N1Cc1cocn1 (mixture of isomers) | -1.75% (inactive) | 4.32% | -6.07%
43 | CCNC(=O)[C@H]1[C@H](CO)[C@H]2Cn3c(ccc(-c4ccc(OC)cc4)c3=O)[C@H]2N1Cc1ccccc1 | -4.11% (inactive) | -4.47% | 0.354%
44 | COCC(=O)Nc1ccc2c(c1)C(=O)N(C)[C@@H]1CC[C@H](CC(=O)NCCc3ccccc3)O[C@@H]1CO2 | 0.635% (inactive) | 5.13% | -4.5%
45 | CCN(C[C@@H]1[C@@H](c2ccccc2)[C@H](CO)N1C(C)=O)C(=O)NC(C)C | -4.96% (inactive) | -1.07% | -3.89%
46 | COc1ccc2c3c(n(C)c2c1)[C@@H](CO)N(C(=O)C1CC1)CC31CN(C(=O)C2CCOCC2)C1 | 9.17% (inactive) | 2.05% | 7.12%
47 | CCC(=O)N1[C@H](CO)[C@@H]2c3ccccc3N(S(=O)(=O)c3ccccc3C)C[C@@H]21 | -0.934% (inactive) | -0.843% | -0.0907%
48 | C[C@H](CO)N1C[C@H](C)[C@@H](CN(C)Cc2ccc(C(F)(F)F)cc2)OCc2ccccc2-c2c(n(C)c3ccccc23)C1=O | -40.3% (active) | -11% | -29.3%
49 | CCCNC(=O)N1C[C@@H](O)COC[C@H]2O[C@H](CC(=O)N3CCC(Cc4ccccc4)CC3)CC[C@@H]21 | -2.96% (inactive) | -2.25% | -0.719%
50 | C/C=C/c1ccc(C2[C@H]3CNC[C@@H]2N3C(=O)Nc2cc(F)ccc2F)cc1 (some centres undefined) | 15.1% (inactive) and 2.98% (inactive) | 3.89% and 2.36% | 11.2% and 0.626%
51 | C[C@@H]1CCCCO[C@H](CN(C)Cc2ccc(C(=O)Nc3ccccc3N)cc2)[C@H](C)CN([C@H](C)CO)C(=O)c2cc(N(C)C)ccc2O1 | 1.16% (inactive) | 0.261% | 0.898%
52 | C[C@@H]1CN([C@@H](C)CO)C(=O)c2c(c3ccccc3n2C)-c2ccccc2CO[C@@H]1CN(C)Cc1cccc(C(=O)O)c1 | 7.37% (inactive) | 5% | 2.36%
53 | C[C@@H]1CN([C@@H](C)CO)C(=O)c2c(c3ccccc3n2C)-c2ccccc2CO[C@@H]1CN(C)Cc1ccc2c(c1)OCCN2C | -2.06% (inactive) | 2.22% | -4.27%
